{"source": "ChEMBL document CHEMBL4513216", "about": "“Probing the Open Global Health Chemical Diversity Library for Multistage-Active Starting Points for Next-Generation Antimalarials” (ACS Infect Dis, 2020)", "note": "Among all 65,000 compounds or so, about 2,100 (3.2%) showed an effect of 50% or more. The median lay at about -52%. The sample as a whole holds a higher share of strong results than the screen did."}
{"test_system": "Plasmodium falciparum", "assay": "Screen against P. falciparum Asexual Blood Stage (ABS), at 5uM", "assay_type": "functional, Dd2", "settings": "tested at 5 uM", "units": {"INHIBITION": "%"}}
{"smiles": "CCN1CCN(C(=O)Cc2ccc(S(=O)(=O)C(F)F)cc2)CC1", "INHIBITION": -124}
{"smiles": "COc1ncnc(N)c1CNCCc1ccccc1", "INHIBITION": -136}
{"smiles": "Cc1noc(C)c1CN1CCOC2(CCCN(c3nncs3)C2)C1", "note": "(stereo not drawn)", "INHIBITION": -103}
{"smiles": "N#Cc1cccc(CN2CCn3cc(Cn4cccn4)nc3C2)c1", "INHIBITION": 78.6}
{"smiles": "FC(F)CN1CCOC(Cn2cccn2)C1", "note": "(stereo not drawn)", "INHIBITION": -69.4}
{"smiles": "O=C1OCCC1N1CCN(C(=O)Cc2c[nH]c3ccccc23)CC1", "note": "(stereo not drawn)", "INHIBITION": -131}
{"smiles": "CC(O)CN1CCC(CNCc2cccc(Cl)c2)CC1", "note": "(stereo not drawn)", "INHIBITION": 87.9}
{"smiles": "CC1CCN(CCNCc2cc(-c3ccccc3)cn3nnnc23)CC1", "INHIBITION": 70.1}
{"smiles": "COC(=O)c1ccc(C2SCC(=O)Nc3c2cnn3C(C)(C)C)cc1", "note": "(stereo not drawn)", "INHIBITION": -53.3}
{"smiles": "CN(CCO)C[C@@H]1CN(C2CCN(c3ccccc3Cl)CC2)C[C@@H]1CO", "INHIBITION": 79.5}
{"smiles": "Cc1ccnc(CC(C)N(C)Cc2ccc3c(c2)CCO3)c1", "note": "(stereo not drawn)", "INHIBITION": -33.2}
{"smiles": "CN1C[C@H](NC(=O)c2cscn2)[C@@H]2OCCC[C@@H]21", "INHIBITION": -18.5}
{"smiles": "CC(C)N1[C@H](Cn2cncn2)C[C@@H]2CNCC[C@@H]21", "INHIBITION": -34.9}
{"smiles": "Cc1noc(C)c1CN1CC2(CCCCN2C)CC1=O", "note": "(stereo not drawn)", "INHIBITION": -15.4}
{"smiles": "Nc1cc(-c2c[nH]nc2C2CCCN2CCCc2ccccc2)ccn1", "note": "(stereo not drawn)", "INHIBITION": 77.3}
{"smiles": "CC(=O)N1C[C@H]2CNC[C@@]2(C(=O)NCCCOc2cccnc2)C1", "INHIBITION": -133}
{"smiles": "CS(=O)(=O)N1C[C@@H]2CC[C@H]1CN(Cc1ccncc1)C2", "INHIBITION": -82.5}
{"smiles": "CN(Cc1cccc(F)c1)C(=O)CS(=O)(=O)Cc1c(Cl)cccc1Cl", "INHIBITION": 82.7}
{"smiles": "Cn1nc(-c2cccs2)cc1[C@H]1CN2CC[C@H]1C[C@@H]2CNS(C)(=O)=O", "INHIBITION": -60.1}
{"smiles": "Nc1ncccc1CN1C[C@H]2CC[C@@H](C1)N(CC1CC1)C2=O", "INHIBITION": -61.3}
{"smiles": "c1ccc(CN2C[C@@H]3COC[C@]3(COCC3CCOCC3)C2)nc1", "INHIBITION": -61.3}
{"smiles": "CNc1cc(C)nc(NCc2cc(C)cc3c(C)c(C)[nH]c23)n1", "INHIBITION": 92}
{"smiles": "CCNc1ccnc(N2Cc3cnc(CC(C)C)nc3C2)n1", "INHIBITION": 74.6}
{"smiles": "NC(=O)N1CC2(CCNCC2)c2cc(Cl)ccc21", "INHIBITION": -61}
{"smiles": "Cc1cc(S(=O)(=O)NCC2CNCCOC2)c(C)cc1Cl", "note": "(stereo not drawn)", "INHIBITION": 75.4}
{"smiles": "O=C1CC2(CCN(Cc3cccnc3)C2)CN1c1cncnc1", "note": "(stereo not drawn)", "INHIBITION": -101}
{"smiles": "c1cncc(N2CCCC3(CCN(CCN4CCCC4)CC3)C2)c1", "INHIBITION": 92}
{"smiles": "COCCCNC(=O)c1cn(C(C)(C)C)c2ncccc12", "INHIBITION": -71.7}
{"smiles": "OC(CNCc1ccccc1C(F)(F)F)c1ccccc1", "note": "(stereo not drawn)", "INHIBITION": 82.4}
{"smiles": "Fc1cnc(N2CCOCC3(CCCNC3)C2)nc1", "note": "(stereo not drawn)", "INHIBITION": -11.2}
{"smiles": "Clc1ccccc1C1(c2ccnc(-c3ccncc3)n2)CCNCC1", "INHIBITION": 83.6}
{"smiles": "c1cnc(N2CCCC3(CCN(CC4CC4)C3)C2)nc1", "note": "(stereo not drawn)", "INHIBITION": 61.1}
{"smiles": "Oc1ccc(Cl)cc1CNCc1cccc(C(F)(F)F)c1", "INHIBITION": 89}
{"smiles": "COC(=O)C(CO)NC(=O)c1cn(Cc2ccccc2F)nn1", "note": "(stereo not drawn)", "INHIBITION": -19.2}
{"smiles": "c1cnc(N2CCOCC3(CN(Cc4ccsc4)CCO3)C2)nc1", "note": "(stereo not drawn)", "INHIBITION": -62.3}
{"smiles": "CCOc1ccc2ccccc2c1CNCC1CCS(=O)(=O)C1", "note": "(stereo not drawn)", "INHIBITION": 74.9}
{"smiles": "COCCN1CCC2(C1)CN(c1ncccn1)C2", "INHIBITION": -85.3}
{"smiles": "Cc1cccc(CN2C[C@@H]3OCCN(c4cnccn4)[C@@H]3C2)n1", "INHIBITION": 4.89}
{"smiles": "COCCNC(=O)[C@@]12CCO[C@@H]1CCN(Cc1cc(C)on1)C2", "INHIBITION": -32}
{"smiles": "CCN1CCN(c2cncc(Cl)n2)CC1", "INHIBITION": -13.6}
{"smiles": "CCC12CN3CC(C)(CN(C1)C3c1[nH]c(=O)[nH]c(=O)c1C)C2=O", "note": "(stereo not drawn)", "INHIBITION": -51.4}
{"smiles": "COc1ccc(CNC(Cc2ccsc2)c2ncccc2C)cc1OC", "note": "(stereo not drawn)", "INHIBITION": 74.7}
{"smiles": "Cc1cccc(CN2CCC(Cc3ccccc3F)CC2)n1", "INHIBITION": 94}
{"smiles": "Fc1ccc(CN2CCC3(CC2)CCN(Cc2nccs2)CC3)cc1", "INHIBITION": 86.6}
{"smiles": "Cc1cnn(CCNCC(O)COc2c(Cl)cccc2Cl)c1", "note": "(stereo not drawn)", "INHIBITION": 81.9}
{"smiles": "Cc1ccc([C@]2(O)CC[C@H]3CN(Cc4cccnc4)C[C@H]32)nc1", "INHIBITION": -61.7}
{"smiles": "Cc1ccccc1CC(=O)N1C[C@@H](O)[C@H](N2CCC(F)(F)CC2)C1", "INHIBITION": -76.9}
{"smiles": "Cc1cc(CN2CC[C@]3(C[C@@H](OCC(=O)N(C)C)CO3)C2)no1", "INHIBITION": -93}
{"smiles": "CNC(=O)CN1CCC12CCN(C(=O)Cc1ccccc1)C2", "note": "(stereo not drawn)", "INHIBITION": -6.6}
{"smiles": "Cc1ccc(Cl)cc1-n1nnnc1C1(N2CCCC2)CCCCC1", "INHIBITION": -125}
{"smiles": "CCCS(=O)(=O)N1CCOC2(CCCN(Cc3ccccn3)C2)C1", "note": "(stereo not drawn)", "INHIBITION": -21.2}
{"smiles": "c1cnc(N2CCO[C@H]3CN(Cc4ccsc4)C[C@H]32)nc1", "INHIBITION": 35.9}
{"smiles": "O=C(c1ccc(Cl)cc1-n1cnnn1)N1CCC2(CC1)OCCO2", "INHIBITION": -52.7}
{"smiles": "COCCn1ccnc1CN(Cc1ccccn1)Cc1sccc1C", "INHIBITION": 92.9}
{"smiles": "CC(C)OC(=O)N1C[C@@H]2CC[C@H]1CN(Cc1cccnc1)C2", "INHIBITION": -128}
{"smiles": "O=C(CC1CC1)N1C[C@H]2CCN[C@H]2C1", "INHIBITION": -62.6}
{"smiles": "CC(C)CN1C[C@@H]2C[C@H](C(=O)NCc3cccnc3)[C@H](C1)O2", "INHIBITION": -83.7}
{"smiles": "COc1cccc(C2SCC(=O)Nc3ccsc32)c1OC", "note": "(stereo not drawn)", "INHIBITION": -4.19}
{"smiles": "COc1ccc(CCC(=O)NCCN2CCC(c3cccs3)CC2)cc1", "INHIBITION": 75.8}
{"smiles": "Oc1ccc(N2CCN(Cc3ccc(F)cc3Br)CC2)cc1", "INHIBITION": -85.8}
{"smiles": "CN(Cc1ccco1)C[C@H]1OC[C@@H]2CCN(Cc3ccccn3)C[C@@H]21", "INHIBITION": 71.1}
{"smiles": "O[C@@H]1C[C@H]2CN(Cc3ccsc3)[C@@H](Cc3ccccc3)CN2C1", "INHIBITION": 71.6}
{"smiles": "CC(Cc1cccc(Cl)c1)NC(=O)Nc1cnn(CC(N)=O)c1", "note": "(stereo not drawn)", "INHIBITION": -5.01}
{"smiles": "CCCC(=O)N1CCC2(CC1)OCCO2", "INHIBITION": -40.8}
{"smiles": "COc1cc(CNC(C)Cn2ccnc2)cc2c1OCO2", "note": "(stereo not drawn)", "INHIBITION": -46.3}
{"smiles": "CCc1cc(CN(C)C(=O)CN2CC(Cc3ccccc3)CC2=O)on1", "note": "(stereo not drawn)", "INHIBITION": -126}
{"smiles": "CC(C)=CCN1C[C@@H]2CC[C@H]1CN(S(=O)(=O)c1cccnc1)C2", "INHIBITION": -10.7}
{"smiles": "CNc1ncc(CN(C)c2ncnc3onc(C)c23)cn1", "INHIBITION": -3.41}
{"smiles": "CCCc1cc(N2CCC(NCCc3ccc(O)cc3)CC2)nc(C)n1", "INHIBITION": 82.1}
{"smiles": "c1ccc(CN2C[C@@H]3COC[C@]3(COCc3ccncc3)C2)nc1", "INHIBITION": -47.9}
{"smiles": "Cc1n[nH]c2c1C(c1ccc(Br)cc1)SCC(=O)N2", "note": "(stereo not drawn)", "INHIBITION": -33.1}
{"smiles": "CC(C)C1CN(c2cccc(C#N)n2)CCCN1Cc1ccc(F)cc1", "note": "(stereo not drawn)", "INHIBITION": 91.3}
{"smiles": "COCCN1CCc2cc(C(=O)NC(C)C)c(NCC(C)C)nc2CC1", "INHIBITION": 78.9}
{"smiles": "NC1CCc2nc(-c3cccnc3)nc(Nc3ccc(F)cc3)c2C1", "note": "(stereo not drawn)", "INHIBITION": 87.1}
{"smiles": "Cc1ncsc1CN1C[C@H](OCc2ccncc2)[C@H]2OCCC[C@H]21", "INHIBITION": -47.7}
{"smiles": "O=C(Cc1cccnc1)N1CCC2(CC1)CCN(C1CCOC1)C2", "note": "(stereo not drawn)", "INHIBITION": -58.9}
{"smiles": "O=S(=O)(C1CC1)N1CCOC2(CCCN(Cc3ccccn3)C2)C1", "note": "(stereo not drawn)", "INHIBITION": -97.5}
{"smiles": "Cc1n[nH]c2c1C(c1cccnc1)SCC(=O)N2", "note": "(stereo not drawn)", "INHIBITION": -32.5}
{"smiles": "CCCn1cc(C(=O)NCCCC(N)=O)c2ccccc21", "INHIBITION": -75}
{"smiles": "CCS(=O)(=O)N1CC[C@H](OC)[C@H]2CN(Cc3ccncc3)C[C@H]21", "INHIBITION": -64.4}
{"smiles": "FC(F)Oc1ccccc1CN1CCCC(c2nccn2CC2CC2)C1", "note": "(stereo not drawn)", "INHIBITION": 86.4}
{"smiles": "c1cnc(N2CCC3(CN(CC4CCOC4)C3)C2)nc1", "note": "(stereo not drawn)", "INHIBITION": -15.6}
{"smiles": "Cc1ccc2[nH]c(C3CCN(C)CC3)nc2c1", "INHIBITION": -40.2}
{"smiles": "Cc1ccc(OCC(=O)N2CCN[C@H]3CS(=O)(=O)C[C@H]32)cn1", "INHIBITION": -103}
{"smiles": "Cc1nc(C)c(CC(=O)N2CCCN(CC3CC3)C(C(C)C)C2)c(=O)[nH]1", "note": "(stereo not drawn)", "INHIBITION": -23.8}
{"smiles": "Cn1ncc2c(N3CCCN4CCC[C@H]4C3)nc(C(C)(C)C)nc21", "INHIBITION": -68.8}
{"smiles": "COCCn1cncc1Cn1ncc2ccccc2c1=O", "INHIBITION": -74.4}
{"smiles": "CC(C)N1CCc2c(CN(C)Cc3ccco3)cncc2C1", "INHIBITION": -16.1}
{"smiles": "COCC(=O)N1C[C@@H]2OCCN(Cc3c(C)noc3C)[C@@H]2C1", "INHIBITION": -93.2}
{"smiles": "O=S(=O)(NC[C@H]1C[C@@H]2CCN1C[C@@H]2CN1CCOCC1)c1ccccc1", "INHIBITION": -71.9}
{"smiles": "O=C(COc1ccc(F)cc1)N1CCCSCC1CN1CCOCC1", "note": "(stereo not drawn)", "INHIBITION": -80.2}
{"smiles": "CCCc1nnc2sc(C3CCN(CC)CC3)nn12", "INHIBITION": -55.6}
{"smiles": "CCN1CCCC12CCCN(c1ncccn1)C2", "note": "(stereo not drawn)", "INHIBITION": -31.8}
{"smiles": "O=C(NCCc1ccncc1)[C@H]1CC[C@@H]2[C@@H](CCN2CC2CC2)O1", "INHIBITION": -3.59}
{"smiles": "O=C1CSC(c2ccc(F)c(Cl)c2)c2c(n(C3CCOCC3)[nH]c2=O)N1", "note": "(stereo not drawn)", "INHIBITION": -35.3}
{"smiles": "COc1ccc(CC(=O)N2CCC[C@@H](N)[C@@H]2c2ccccc2F)cc1", "INHIBITION": 80.9}
{"smiles": "Cc1ccc(CN2C[C@@H](OCc3ccccn3)[C@H]3COC[C@H]32)o1", "INHIBITION": -72.9}
{"smiles": "CN1CCc2c(C#N)c(NCCc3ccccc3)n3cnnc3c2C1", "INHIBITION": 70.9}
